The list is not random: actives were taken first. Their share in the collection is about 9%.
PLK1 PBD block = blocks phosphopeptide binding to human PLK1 polo-box domain. Plk1 PBD binding of FITC phosphopeptide, fluorescence polarization. 360,000 compounds, 2.8% hits. Potency, µM, for inactives: max response, negative = inhibition, actives largely listed as inhibitors; note: series mostly up to about 57 µM; % is set by controls: 0 for no effect and ±100 for the full control effect; nearly all actives have a fitted effect of over 65% in size
G9a block = G9a (human) methyltransferase inhibition | 350,000 compounds, 8.8% hits | Potency, µM (highest dose often 102 µM), for inactives: at the highest dose activity, negative = inhibition, hits mostly inhibitors | G9a H3K9 monomethylation, AlphaScreen, 2 h; note: % is set by controls: 0 for no effect and ±100 for the full control effect; nearly all actives have a fitted effect of over 75% in size
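Signal arises when biotinylated H3K9 peptide, once monomethylated, bridges streptavidin donor and antibody-captured acceptor beads. Enzyme at 20 nM was preincubated 15 min with test compounds; peptide 500 nM and SAM 20 uM then reacted for 2 h.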
BAZ2B inh = BAZ2B (human) inhibition | AID 504333 | 360,000 compounds, 4.4% hits | Potency, µM (series often up to 114 µM), inactives show top-dose activity change, negative = inhibition, usual class: inhibitors | AlphaScreen BAZ2B-H3K14Ac peptide displacement; note: % is set by controls: 0 for no effect and ±100 for the full control effect; nearly all actives have a fitted effect of over 60% in size
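Protein-peptide AlphaScreen: BAZ2B 50 nM, b-H3K14Ac 50 nM, 1x PBS pH 7.4 + 0.01% Tween-20. Preincubation 30 min RT; cpd 30 min RT (top 110 uM); beads 20 min RT, light-protected.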
HP1b chromo inh = HP1-beta chromodomain-methylated histone interaction inhibition. 390,000 compounds, 0.56% hits. AlphaScreen HP1-beta / biotin-H3K9me3 peptide binding. Potency, µM (series often up to 114 µM), for inactives: at the highest dose activity change, negative = inhibition, usual class: inhibitors. AID 540317; note: nearly all actives have a fitted effect of over 70% in size
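Compound inhibition of the preformed complex between 50 nM HP1-beta and 50 nM biotinylated H3K9me3 peptide was read by AlphaScreen. Buffer was PBS pH 7.4 with 0.01% Tween-20. Incubations ran 30 min at room temperature, with 10 ug/mL donor/acceptor beads.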
JMJD2A Tudor inh = JMJD2A Tudor domain (human) inhibition; O75164; AlphaScreen JMJD2A-Tudor / H3K4me3 peptide binding; Potency, µM (top dose mostly 114 µM), for inactives: top-dose activity change, negative = inhibition, actives largely listed as inhibitors; 390,000 compounds, 4.4% hits; AID 504339; note: % is set by controls: 0 for no effect and ±100 for the full control effect; nearly all actives have a fitted effect of over 50% in size
Target sequence (O75164 whole entry, looked up, the tested form may be a part): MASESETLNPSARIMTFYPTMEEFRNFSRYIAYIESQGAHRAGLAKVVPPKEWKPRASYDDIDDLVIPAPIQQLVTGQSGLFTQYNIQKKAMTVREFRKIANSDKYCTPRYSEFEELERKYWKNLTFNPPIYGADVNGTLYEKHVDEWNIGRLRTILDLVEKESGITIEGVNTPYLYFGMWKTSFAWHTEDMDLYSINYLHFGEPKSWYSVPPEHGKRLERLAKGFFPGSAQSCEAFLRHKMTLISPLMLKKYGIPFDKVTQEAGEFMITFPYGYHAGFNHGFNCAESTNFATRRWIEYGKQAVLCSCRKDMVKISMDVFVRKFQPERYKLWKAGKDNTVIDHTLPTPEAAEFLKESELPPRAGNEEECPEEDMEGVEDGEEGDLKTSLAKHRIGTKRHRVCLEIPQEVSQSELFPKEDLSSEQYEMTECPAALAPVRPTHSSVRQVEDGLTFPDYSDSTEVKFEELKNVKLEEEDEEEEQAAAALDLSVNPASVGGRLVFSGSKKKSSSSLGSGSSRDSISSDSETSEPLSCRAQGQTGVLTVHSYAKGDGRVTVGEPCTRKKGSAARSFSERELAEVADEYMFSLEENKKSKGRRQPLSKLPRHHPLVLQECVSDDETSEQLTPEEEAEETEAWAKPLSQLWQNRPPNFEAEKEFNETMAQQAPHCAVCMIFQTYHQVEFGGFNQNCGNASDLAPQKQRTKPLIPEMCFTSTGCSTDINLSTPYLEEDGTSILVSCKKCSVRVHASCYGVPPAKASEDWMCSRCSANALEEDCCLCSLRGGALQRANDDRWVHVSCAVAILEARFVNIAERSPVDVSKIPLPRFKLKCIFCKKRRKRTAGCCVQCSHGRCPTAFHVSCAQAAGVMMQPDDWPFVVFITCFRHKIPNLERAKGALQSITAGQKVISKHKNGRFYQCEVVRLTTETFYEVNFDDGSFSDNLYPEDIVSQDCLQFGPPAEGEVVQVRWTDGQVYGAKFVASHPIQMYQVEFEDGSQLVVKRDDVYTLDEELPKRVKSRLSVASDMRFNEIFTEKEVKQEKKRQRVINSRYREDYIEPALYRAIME
ALOX12 inh = inhibitors of human 12S-lipoxygenase ALOX12 | purified 12hLO, xylenol orange hydroperoxide absorbance | Potency, µM (doses to about 108 µM), for inactives: at the top dose activity change, negative = inhibition, actives largely listed as inhibitors | 580,000 compounds, 1.1% hits | AID 1671190; note: % is set by controls: 0 for no effect and ±100 for the full control effect
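Purified human 12hLO at 150 nM in 25 mM Hepes, 0.01% Triton X-100, pH 7.0, preincubated 15 min at room temperature with compound. Reaction started with 40 uM arachidonic acid, 30 min at room temperature. Hydroperoxide measured by Fe-xylenol orange, 573/405 nm absorbance ratio.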
The depositor's hits bear a star; ? = inconclusive; · = not tested or not shown; [ ] = another dose, or the depositor's remark. Calls come from the whole dose curve; as a rule, active = well fitted curve in the direction sought with a large enough effect; inconclusive = small, poorly fitted or top-dose-only effect, or another doubt; inactive = no such curve, though single readings can be large; an effect the other way counts as inactive or inconclusive. Potency is the fitted concentration of half-maximal effect.

SMILES | PLK1 PBD block | G9a block | BAZ2B inh | HP1b chromo inh | JMJD2A Tudor inh | ALOX12 inh
Cc1ccc(NC(=O)CN2C(=O)C3CCCCN3C(=O)c3ccccc32)cc1 (stereo not given) | -6% | 15%[59 µM] | -3% | 22% | -13% | -4%
CSC1=N/C(=C\c2ccc(C(=O)O)cc2)C(=O)S1 | · | · | · | · | · | -61%
COc1ccccc1NC(=O)CSc1nc2ncccc2[nH]1 | -6% | -4% | 3% | 28% | -13% | 10%
COc1ccc(N2CC(C)Cn3c2nc2c3c(=O)n(Cc3ccc(C)cc3)c(=O)n2C)c(OC)c1 (stereo not given) | -12% | 35µM* | · | -21% | ? | ?
CCCCn1c(NC(=O)c2ccco2)c(S(=O)(=O)c2ccc(C)cc2)c2nc3ccccc3nc21 | ? | ? | -6% | 8% | -25% | ?
O=C(Nc1ccc(-c2nc3cc(NC(=O)c4cccs4)ccc3o2)cc1)c1cccs1 | 0% | -14%[0.0925 µM] | 19% | 21% | -4% | 2%
Cc1cc(SCC(=O)Nc2ccc(F)cc2F)nc2ccccc12 | · | · | · | · | · | 2%
COC(=O)C(CC(C)C)NC(=O)C(N)Cc1ccccc1 (stereo not given) | -7% | 45µM* | 4% | 12% | ? | -16%
Cc1ccc(S(=O)(=O)NCC(=O)OCN2C(=O)c3ccccc3C2=O)cc1 | 5.3µM* | ? | 11% | -16% | ? | ?
Cn1cccc1Cc1nnc(SCC(=O)N2CCCCCC2)n1-c1ccc(F)cc1 | -6% | 50µM* | -33% | 29% | -23% | ?
Cc1cc2ccccn2c1C(=S)NC(=O)c1ccccc1 | -13% | ? | 14µM* | ? | 50µM* | 22µM*
Cc1ccc(-c2ccc(CN3C(C)C(=O)N(Cc4cn(Cc5ccco5)nn4)CCS3(=O)=O)cc2)cc1 (stereo not given) | -9% | · | · | · | · | 11µM*
Cc1ccc(NC(=O)/C(=C/C=C/c2ccccc2)NC(=O)c2ccccc2)cc1 | 5% | 10%[59 µM] | 3% | 21% | -15% | -16%
COC(=O)c1ccc2[nH]c([C@H](C)O)c([C@H](C)O)c2c1 | 9% | 45µM* | -35% | 34% | -18% | -2%
COc1ccc(C(NC(C)=O)c2cc(Cl)c3cccnc3c2O)cc1 (stereo not given) | 1% | -10%[0.501 µM] | ? | 58% | ? | ?
COc1cccc(N2C(=O)C3CCCN3C2c2ccc(N(C)C)cc2)c1 (stereo not given) | -8% | ? | 11% | 40% | -20% | -3%
CC12CCC(c3c1nc1ccccc1[n+]3[O-])C2(C)C (stereo not given) | 19µM* | 10%[59 µM] | 4% | 5% | 45µM* | -13%
COc1cc(-c2nc3c4ccccc4nc(=S)n3[nH]2)cc(OC)c1OC | -16% | · | -3% | 20% | -19% | ?
CC(=O)N1c2c(cc(Br)cc2S(=O)(=O)N2CCN(c3ccccc3)CC2)CC1C (stereo not given) | · | -52%[59 µM] | -17% | -28% | ? | -1%
COc1cccc(-c2nc(C3CC(=O)N(C4CCCCC4)C3)no2)c1 (stereo not given) | · | · | · | · | · | -1%
COC(=O)c1ccc(NC(=S)NNC(=O)CC(C)C)cc1 | 27µM* | 10µM* | -1% | -12% | -23% | -17%
COc1ccc(C(=O)CCc2ccccc2)cc1 | 2% | 136% | 101% | 175% | 139% | 0%
CN(C)CCCOc1ccc(C(C)(C)c2ccccc2)cc1 | -9% | ? | 50µM* | ? | 1.6µM* | ?
c1ccc(Cc2nc3ccccc3[nH]2)cc1 | -18% | 0%[12.7 µM] | 7% | 28% | -10% | 7%
Cc1cc2oc(C(=O)N(Cc3ccc(N(C)C)cc3)CC3CCCO3)c(C)c2cc1Cl (stereo not given) | · | 14µM* | 14µM* | -21% | 22µM* | -20%

High-throughput results (PubChem)
